The entries come from a sample that favours hits as a whole.
LmPK inh: inhibitors of Leishmania mexicana pyruvate kinase; Potency, µM (top dose mostly 57.5 µM), without a hit: top-dose activity change, negative = inhibition, most hits filed as inhibitors; 290,000 compounds, 0.37% hits; AID 1721; Q27686; purified LmPK, Kinase-Glo ATP luminescence, 1 h; also: potency is read from the fitted curve at half-maximal effect; % is scaled to controls: 0 for no effect and ±100 for the full control effect
Target sequence (Q27686 whole entry, looked up): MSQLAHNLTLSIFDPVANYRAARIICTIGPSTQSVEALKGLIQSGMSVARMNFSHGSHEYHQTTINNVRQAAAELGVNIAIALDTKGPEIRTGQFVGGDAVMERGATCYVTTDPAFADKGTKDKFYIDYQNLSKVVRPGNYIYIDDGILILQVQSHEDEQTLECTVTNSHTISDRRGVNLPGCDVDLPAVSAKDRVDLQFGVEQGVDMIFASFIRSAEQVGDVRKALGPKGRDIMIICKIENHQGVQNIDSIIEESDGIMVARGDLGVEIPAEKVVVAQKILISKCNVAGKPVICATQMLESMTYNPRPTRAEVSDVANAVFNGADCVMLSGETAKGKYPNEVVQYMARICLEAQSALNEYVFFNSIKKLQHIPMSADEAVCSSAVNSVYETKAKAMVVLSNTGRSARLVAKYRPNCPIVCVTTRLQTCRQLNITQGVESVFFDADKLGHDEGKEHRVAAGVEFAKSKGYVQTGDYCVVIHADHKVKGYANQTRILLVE
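qHTS format; LmPK 0.1 nM; substrates PEP 0.5 mM and ADP 0.1 mM. One-hour room-temperature incubation, then coupled luciferase luminescence; 0.5 nM enzyme wells mark activation.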
CHX counter: affects cycloheximide protein synthesis inhibition readout, counter-screen | cell reporter, cycloheximide protein synthesis inhibition counterscreen | max response, % | 300,000 compounds, 12% hits | AID 2314; in the data active = max response mostly above about 13%, no sharp cut-off; inactive = mostly below about 14%; also: read at 38.3 µM for the half of the compounds with a filed dose; 0% is about no effect
Shiga inhibitor: Shiga toxin inhibition | inhibition, % at 38.7 µM | 290,000 compounds, 9.2% hits | Vero cells, Shiga toxin protein synthesis inhibition reporter; in the data active = inhibition mostly above about 28%, no sharp cut-off; inactive = mostly below about 43%; also: 0% is about no effect
Sm TGR inh: S. mansoni TGR enzyme inhibition; AID 485364; purified TGR, DTNB reduction, TNB absorbance 405 nm; Q962Y6; 360,000 compounds, 3% hits; Potency, µM (series often up to 114 µM), for the others: at the highest dose activity change, negative = inhibition, actives largely listed as inhibitors; also: potency is read from the fitted curve at half-maximal effect; % is scaled to controls: 0 for no effect and ±100 for the full control effect; nearly all actives have a fitted effect of over 60% in size
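TGR 20 nM + NADPH 100 uM (dispensed conc.), cpd preinc 15 min RT; start with NADPH (500 uM addition) then DTNB (15 mM addition). Kinetic TNB absorbance, 405 nm filter. Four-parameter Hill fit across titration.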
FBPA Giardia inh: blocks Giardia fructose-bisphosphate aldolase activity; purified Giardia FBPA; Potency, µM (titrated, usually from 59.6 µM), for the others: top-dose activity, negative = inhibition, actives largely listed as inhibitors; 290,000 compounds, 0.71% hits; also: potency is read from the fitted curve at half-maximal effect; % is scaled to controls: 0 for no effect and ±100 for the full control effect; nearly all actives have a fitted effect of over 55% in size
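Giardia FBPA (40 nM reagent) was preincubated 10 min at RT with compound (up to 57.5 uM final), then substrate plus GAPDH/TPI/NAD/arsenate coupling system with diaphorase/resazurin was added; resorufin fluorescence (525/598 nm) was read after 20 min.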
Tb PYK inh: inhibitors of Trypanosoma brucei pyruvate kinase | Q57TT1 | TbPYK enzyme, Kinase-Glo Plus ATP luminescence, 45 min | Potency, µM (highest dose often 76.8 µM), for the others: at the top dose activity, negative = inhibition, actives largely listed as inhibitors | 410,000 compounds, 0.12% hits; also: potency is read from the fitted curve at half-maximal effect; % is scaled to controls: 0 for no effect and ±100 for the full control effect; nearly all actives have a fitted effect of over 50% in size
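Luminescent Kinase-Glo Plus end-point after 45 min room-temperature reaction of T. brucei pyruvate kinase started with 130 uM ADP (final). Buffer TEA 50 mM pH 7.2 with KCl, MgCl2, BSA, Tween-20; titration-based qHTS with fitted concentration-effect curves.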
* hit, by the source's call; ? = inconclusive; / = not tested or not shown; + = active, no number; [ ] = another dose, or the depositor's remark. Unless noted, calls follow the shape of the dose curve; as a rule, active = well fitted curve in the direction sought with a large enough effect; inconclusive = small, poorly fitted or top-dose-only effect, or another doubt; inactive = no such curve, though single readings can be large; an effect the other way counts as inactive or inconclusive.

SMILES	LmPK inh	CHX counter	Shiga inhibitor	Sm TGR inh	FBPA Giardia inh	Tb PYK inh
N/C(=N\N=C\c1ccc(Br)o1)c1nonc1N	-21%	47*	82*	40µM*	1%	-1%
Cc1ccc2oc3c(c(=O)c2c1)C1(C(=O)N(C)c2ccccc21)N(CCCO)C3=O (centres undefined)	/	/	/	-4%	/	-9%
O=C(Nc1cccc2nsnc12)c1ccc(-c2cccc(Cl)c2)o1	1%	-1	3	6.3µM*	?	-5%
CCc1nc2sc3c(c2c(=O)n1N)CC(C)(C)OC3	0%	1	14	1%	0%	2%
Cc1ccc(SCCc2ccc(C)nc2)cc1	-3%	22*	+	3%	-3%	-1%
CN(Cc1ccc(Cl)s1)C(=O)CCl	-3%	8	21	2.8µM*	-1%	1%
O=C(NNC1CC(=O)N(c2ccc(Br)cc2)C1=O)c1ccco1 (centres undefined)	5%	2	23	-21%	3%	-6%
C/C=C/c1ccc(OC)cc1	/	/	/	/	6%	/
Cc1cc(NC(=O)CCN2C(=O)C3C4C=CC(C4)C3C2=O)ccc1Br (centres undefined)	1%	23*	52	7%	7%	3%
Cc1ccc2nc(COc3ccccc3NC(=O)c3ccc(F)cc3)cc(=O)n2c1	/	/	/	-1%	/	2%
Cc1cc(-c2ccc(Br)cc2)n2nc(C)cc2n1	/	/	/	/	/	-5%
Cc1ccccc1Oc1nc2c(c(=O)n(C)c(=O)n2C)n1Cc1ccc(Br)cc1	/	/	/	-3%	/	1%
O=c1oc2cc(O)c(Cl)cc2c2ccccc12	-6%	-3	33	-7%	6%	-12%
CC(C)COc1ccc(C(=O)NCc2ccco2)cc1	-1%	14*	36*	?	0%	-5%
Cc1ccc(C(=O)N/C(=C\c2ccc(-c3ccccc3[N+](=O)[O-])o2)C(=O)NCCCN2CCOCC2)cc1	0%	11	26	35µM*	/	-2%
O=CN1CCN(C(C(=O)NC2CCCCC2)c2cc3c(cc2[N+](=O)[O-])OCO3)CC1 (centres undefined)	3%	13	-7	0%	-23%	2%
O=[N+]([O-])c1cccc(-c2noc(-c3cccs3)n2)c1	-10%	34*	78*	-1%	1%	0%
C=CCNC(=S)N/N=C/c1ccc(-c2cccc([N+](=O)[O-])c2)o1	7%	16*	41*	/	-9%	4%
O=C(CCn1c(=O)sc2ccccc21)Nc1cccnc1	0%	5	8	50µM*	-5%	7%
O=C(/C=C/c1ccccc1Br)c1ccc2c(c1)OCO2	-2%	36*	112*	?	10%	-13%
COc1ccccc1OCC#CCSc1ncccn1	-1%	24*	54	/	-1%	2%
CCOC(=O)c1cnc2c(-c3ccc(F)cc3)cnn2c1C(F)(F)F	1%	17*	28*	7%	0%	1%
COC(=O)c1sccc1NC(=S)Nc1cc(C)ccc1OC	-3%[11.5 µM]	-4	-4	-5%	-13%	-4%
CCc1ccc(NC2=CC(=O)CC(C)(C)C2)cc1	-6%	14	25	7%	2%	7%
O=C(NCC1COc2ccccc2O1)c1ccc(NC(=O)C2CCCO2)cc1 (centres undefined)	1%	15*	37*	-1%	2%	-4%
SMILES	LmPK inh	CHX counter	Shiga inhibitor	Sm TGR inh	FBPA Giardia inh	Tb PYK inh
O=C(Oc1ccccc1)N1CCC2(CC1)CCN(c1ccccn1)CC2	/	/	/	/	-17%	4%
CC1=C(C#N)C(=O)NC(=O)/C1=C/c1ccc(-c2ccc(S(N)(=O)=O)cc2)o1	0%	-3	17	8.9µM*	4%	?
Cc1nc2ccc(S(=O)(=O)N(C)CC(=O)Nc3ccc(Br)c(C)c3)cc2s1	/	/	/	0%	/	-6%
COc1ccc(CNC(=O)c2ccc(-c3nc(CSc4ccc(C)cc4)c(C)o3)cc2)c(OC)c1	/	/	/	-6%	/	-1%
CC(=O)C(=Cc1ccc(C(=O)O)cc1)C(C)=O	-4%	-1	-3	-5%	2%	-1%
Cc1ccc(C(=O)c2coc3c2C(=O)C(=O)c2ccccc2-3)cc1	6%	32*	42*	?	2.8µM*	-19%
Cc1cc(C)c(-n2c(C)cc(/C=C3/NC(=O)NC3=O)c2C)c(C)c1	1%	-3	-15	-14%	-5%	-2%

Screening results from PubChem BioAssay.
